Test results taken from the supplement of paper PMC9262897, “Low-cost anti-mycobacterial drug discovery using engineered E. coli” (Nature Communications, 2022).
Counter-ions that a name gives are not always drawn. ± gives the standard deviation of the averaged measurements.

What was measured:
Experiment in all cases: growth (OD600 after 10 h); higher = more growth (less inhibition)
[1] = test system: E. coli TESEC Alr+ wild-type control; details: compound 0.1 mM; raw OD600 reference: median of DMSO wells 0.241, cell-free background 0.041
Protocol: (§1)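 TESEC Mtb Alr E. coli, or the Alr+ wild-type control, in 384-well plates with Prestwick library compounds at 0.1 mM and 1% DMSO, across arabinose induction levels of 1E3 to 1E7 nM. Growth is read as OD600 after 10 h at 37 °C in triplicate biological replicates.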

[2] = test system: E. coli TESEC Mtb Alr; details: compound 0.1 mM
Protocol: as §1

[3] = test system: E. coli TESEC Mtb Asd; details: compound 0.1 mM
Protocol: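 TESEC E. coli strains in which the native enzyme is deleted and replaced by arabinose-inducible Mtb Asd, DapB, CysH or TrpD, each grown in its selective medium. Strains were screened against the Prestwick library at 0.1 mM and 1% DMSO in 384-well format at low and high arabinose induction. Growth is read as OD600 after 10 h in triplicate.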

[4] = test system: E. coli TESEC Mtb Alr; details: compound 0.1 mM; remark: listed apart in the source
Protocol: (§2)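 TESEC Mtb Alr E. coli (ΔaraC ΔtolC ΔentC Δalr ΔdadX, arabinose-inducible Mtb Alr) or the Alr+ wild-type control strain, grown in defined M9-fructose medium without D-alanine in 96-well plates with Prestwick library compounds at 0.1 mM and 1% DMSO. Low Alr induction is 0.1 µM arabinose and high induction is 10 mM arabinose.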

[5] = test system: E. coli TESEC Alr+ wild-type control; details: compound 0.1 mM; raw OD600 reference: median of DMSO wells 0.49, cell-free background 0.052
Protocol: as §2

[6] = arabinose 1000 nM, raw OD600 reference: median of DMSO wells 0.294, cell-free background 0.041
[7] = arabinose 10000 nM, raw OD600 reference: median of DMSO wells 0.264, cell-free background 0.041
[8] = arabinose 100000 nM, raw OD600 reference: median of DMSO wells 0.201, cell-free background 0.041
[9] = arabinose 1000000 nM, raw OD600 reference: median of DMSO wells 0.193, cell-free background 0.041
[10] = arabinose 10000000 nM, raw OD600 reference: median of DMSO wells 0.146, cell-free background 0.041
[11] = arabinose induction (level): High, raw OD600 reference: median of DMSO wells 0.331, cell-free background 0.041
[12] = arabinose induction (level): Low, raw OD600 reference: median of DMSO wells 0.417, cell-free background 0.041
[13] = arabinose 100 nM, raw OD600 reference: median of DMSO wells 0.413, cell-free background 0.052
[14] = arabinose 10000000 nM, raw OD600 reference: median of DMSO wells […], cell-free background 0.052

Structure (SMILES): CCNCC(O)c1cccc(O)c1 (configuration not stated) [Etilefrine hydrochloride]
- growth [1]: 0.247 ± 0.0026
- growth [2, 6]: 0.3085 ± 0.0027
- growth [2, 7]: 0.261 ± 0.012
- growth [2, 8]: 0.188 ± 0.018
- growth [2, 9]: 0.193 ± 0.0032
- growth [2, 10]: 0.134 ± 0.0026
- growth [3, 11]: 0.211 ± 0.025
- growth [3, 12]: 0.367 ± 0.035
- growth [4, 13]: 0.409 ± 0.015
- growth [4, 14]: 0.345 ± 0.023

Structure (SMILES): Clc1ccc(C(OCCN2CCCCC2)c2ccccc2)cc1 (configuration not stated) [Cloperastine hydrochloride]
- growth [1]: 0.186 ± 0.0072
- growth [2, 6]: 0.232 ± 0.0029
- growth [2, 7]: 0.2462 ± 0.0014
- growth [2, 8]: 0.174 ± 0.0052
- growth [2, 9]: 0.0487 ± 0.0015
- growth [2, 10]: 0.0546 ± 0.00059
- growth [3, 11]: 0.113 ± 0.002
- growth [3, 12]: 0.154 ± 0.0084
- growth [5]: 0.413 ± 0.033
- growth [4, 13]: 0.4058 ± 0.0039
- growth [4, 14]: 0.147 ± 0.085

Structure (SMILES): C[C@]12Cc3c[nH]nc3C[C@@H]1CC[C@@H]1[C@@H]2CC[C@@]2(C)[C@H]1CC[C@]2(C)O [Stanozolol]
- growth [1]: 0.184 ± 0.0086
- growth [2, 6]: 0.256 ± 0.0051
- growth [2, 7]: 0.245 ± 0.0053
- growth [2, 8]: 0.169 ± 0.023
- growth [2, 9]: 0.141 ± 0.0057
- growth [2, 10]: 0.139 ± 0.0021
- growth [3, 11]: 0.157 ± 0.011
- growth [3, 12]: 0.271 ± 0.051
- growth [4, 13]: 0.409 ± 0.0083
- growth [4, 14]: 0.278 ± 0.018

Structure (SMILES): C[C@]12CCC(=O)C=C1C=C[C@@H]1[C@@H]2CC[C@@]2(C)[C@H]1CC[C@@]2(O)CCC(=O)O [Canrenoic acid potassium salt]
- growth [1]: 0.227 ± 0.01
- growth [2, 6]: 0.275 ± 0.025
- growth [2, 7]: 0.237 ± 0.019
- growth [2, 8]: 0.16 ± 0.0057
- growth [2, 9]: 0.163 ± 0.0033
- growth [2, 10]: 0.15 ± 0.0017
- growth [3, 11]: 0.214 ± 0.052
- growth [3, 12]: 0.341 ± 0.03
- growth [4, 13]: 0.407 ± 0.0047
- growth [4, 14]: 0.264 ± 0.011

Structure (SMILES): COc1ccc(CCN)cc1OC [Homoveratrylamine]
- growth [1]: 0.2134 ± 0.001
- growth [2, 6]: 0.287 ± 0.0094
- growth [2, 7]: 0.281 ± 0.011
- growth [2, 8]: 0.182 ± 0.019
- growth [2, 9]: 0.219 ± 0.0076
- growth [2, 10]: 0.131 ± 0.002
- growth [3, 11]: 0.225 ± 0.018
- growth [3, 12]: 0.353 ± 0.087
- growth [5]: 0.563 ± 0.069
- growth [4, 13]: 0.409 ± 0.0095
- growth [4, 14]: 0.316 ± 0.0066

Structure (SMILES): CN(C)[C@@H]1C(=O)C(C(N)=O)=C(O)[C@@]2(O)C(=O)C3=C(O)c4c(O)cccc4[C@@](C)(O)[C@H]3[C@H](O)[C@@H]12 [Oxytetracycline dihydrate]
- growth [1]: 0.0451 ± 0.0028
- growth [2, 6]: 0.0424 ± 0.00089
- growth [2, 7]: 0.0418 ± 0.00081
- growth [2, 8]: 0.044 ± 0.0021
- growth [2, 9]: 0.0421 ± 0.0003
- growth [2, 10]: 0.04303 ± 0.00012
- growth [3, 11]: 0.0563 ± 0.0015
- growth [3, 12]: 0.0587 ± 0.0032
- growth [4, 13]: 0.0627 ± 0.0022
- growth [4, 14]: 0.0555 ± 0.003

Structure (SMILES): C[N+]1([O-])[C@@H]2C[C@@H](OC(=O)[C@H](CO)c3ccccc3)C[C@H]1[C@@H]1O[C@@H]12 (some centres not stated) [Scopolamin-N-oxide hydrobromide]
- growth [1]: 0.262 ± 0.013
- growth [2, 6]: 0.3 ± 0.013
- growth [2, 7]: 0.28 ± 0.0081
- growth [2, 8]: 0.24 ± 0.027
- growth [2, 9]: 0.19 ± 0.0068
- growth [2, 10]: 0.165 ± 0.0072
- growth [3, 11]: 0.334 ± 0.068
- growth [3, 12]: 0.408 ± 0.035
- growth [4, 13]: 0.411 ± 0.021
- growth [4, 14]: 0.347 ± 0.018

Structure (SMILES): CO[C@]12C[C@@H](COC(=O)c3cncc(Br)c3)CN(C)[C@@H]1Cc1cn(C)c3cccc2c13 [Nicergoline]
- growth [1]: 0.174 ± 0.0043
- growth [2, 6]: 0.184 ± 0.0071
- growth [2, 7]: 0.194 ± 0.0054
- growth [2, 8]: 0.223 ± 0.0047
- growth [2, 9]: 0.102 ± 0.0052
- growth [2, 10]: 0.184 ± 0.0056
- growth [3, 11]: 0.221 ± 0.021
- growth [3, 12]: 0.279 ± 0.056
- growth [4, 13]: 0.416 ± 0.005
- growth [4, 14]: 0.268 ± 0.015

Structure (SMILES): COc1ccc(CCN2CCC(Nc3nc4ccccc4n3Cc3ccc(F)cc3)CC2)cc1 [Astemizole]
- growth [1]: 0.041 ± 0.00045
- growth [2, 6]: 0.0406 ± 0.00056
- growth [2, 7]: 0.04013 ± 0.00025
- growth [2, 8]: 0.0411 ± 0.0019
- growth [2, 9]: 0.04007 ± 0.00031
- growth [2, 10]: 0.0404 ± 0.0002
- growth [3, 11]: 0.0477 ± 0.0029
- growth [3, 12]: 0.053 ± 0.004
- growth [5]: 0.0478 ± 0.00075
- growth [4, 13]: 0.176 ± 0.22
- growth [4, 14]: 0.0525 ± 0.0011

Structure (SMILES): C#CCN(C)[C@H](C)Cc1ccccc1 [Selegiline hydrochloride]
- growth [1]: 0.251 ± 0.0044
- growth [2, 6]: 0.305 ± 0.015
- growth [2, 7]: 0.283 ± 0.0084
- growth [2, 8]: 0.233 ± 0.026
- growth [2, 9]: 0.185 ± 0.0036
- growth [2, 10]: 0.17 ± 0.004
- growth [3, 11]: 0.291 ± 0.064
- growth [3, 12]: 0.391 ± 0.016
- growth [5]: 0.441 ± 0.043
- growth [4, 13]: 0.405 ± 0.017
- growth [4, 14]: 0.342 ± 0.017

Structure (SMILES): C[C@]12CCC(=O)C=C1CC[C@@H]1[C@@H]2C(=O)C[C@]2(C)C(=O)CC[C@@H]12 [Adrenosterone]
- growth [1]: 0.212 ± 0.0061
- growth [2, 6]: 0.273 ± 0.015
- growth [2, 7]: 0.245 ± 0.0058
- growth [2, 8]: 0.163 ± 0.0036
- growth [2, 9]: 0.131 ± 0.011
- growth [2, 10]: 0.123 ± 0.0015
- growth [3, 11]: 0.256 ± 0.03
- growth [3, 12]: 0.445 ± 0.023
- growth [5]: 0.533 ± 0.083
- growth [4, 13]: 0.406 ± 0.014
- growth [4, 14]: 0.2946 ± 0.0019

Structure (SMILES): CC(=O)OCC1=C(C(=O)O)N2C(=O)[C@@H](N)[C@H]2SC1 [Cephalosporanic acid, 7-amino]
- growth [1]: 0.254 ± 0.0055
- growth [2, 6]: 0.295 ± 0.011
- growth [2, 7]: 0.269 ± 0.008
- growth [2, 8]: 0.22 ± 0.023
- growth [2, 9]: 0.205 ± 0.011
- growth [2, 10]: 0.151 ± 0.0034
- growth [3, 11]: 0.273 ± 0.018
- growth [3, 12]: 0.402 ± 0.086
- growth [5]: 0.649 ± 0.029
- growth [4, 13]: 0.408 ± 0.013
- growth [4, 14]: 0.356 ± 0.011

Structure (SMILES): CCC1(C)CC(=O)NC(=O)C1 [Bemegride]
- growth [1]: 0.237 ± 0.0029
- growth [2, 6]: 0.299 ± 0.023
- growth [2, 7]: 0.253 ± 0.00095
- growth [2, 8]: 0.227 ± 0.039
- growth [2, 9]: 0.191 ± 0.0055
- growth [2, 10]: 0.135 ± 0.0098
- growth [3, 11]: 0.318 ± 0.043
- growth [3, 12]: 0.46 ± 0.0049
- growth [5]: 0.467 ± 0.024
- growth [4, 13]: 0.4 ± 0.019
- growth [4, 14]: 0.363 ± 0.02

Structure (SMILES): CC(O)(CS(=O)(=O)c1ccc(F)cc1)C(=O)Nc1ccc(C#N)c(C(F)(F)F)c1 (configuration not stated) [Bicalutamide]
- growth [1]: 0.154 ± 0.0054
- growth [2, 6]: 0.2 ± 0.0073
- growth [2, 7]: 0.306 ± 0.018
- growth [2, 8]: 0.1769 ± 0.0014
- growth [2, 9]: 0.108 ± 0.0031
- growth [2, 10]: 0.15 ± 0.0023
- growth [3, 11]: 0.216 ± 0.027
- growth [3, 12]: 0.253 ± 0.017
- growth [4, 13]: 0.397 ± 0.018
- growth [4, 14]: 0.232 ± 0.054
